Assay results as given in PubChem BioAssay (EPA / NIEHS).
Records with an inconclusive call do not appear. The source made the active and inactive calls. The calls were made as follows, unless noted: active = hit-call score of the fitted dose curve at least 0.9, where 1 is the maximum; inactive = score below 0.9.

Experiments:
[1] = ATG_CMV_CIS: Attagene CIS-FACTORIAL HepG2 Assay for human CMV (Internal Marker) (AID 2282928); settings: HepG2 CMV promoter reporter, transcription factor profiling; actives raise or lower the signal;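 also: endpoint acts as a background internal control marker rather than a target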
How it was run: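 24 h chemical treatment, HepG2 with transient multi-reporter transfection; RNA → oligo(dT) RT → PCR → 6-FAM extension → HpaI digest → CE fluorescence. Bidirectional fit, DMSO negative control.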

[2] = ATG_DR4_LXR_CIS: Attagene CIS-FACTORIAL HepG2 Assay for human Liver X Receptor (LXR), DR4 submotif (AID 2282929); settings: HepG2 Attagene DR4 cis-reporter, mRNA transcription; actives raise or lower the signal
How it was run: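 Measures endogenous transcription factor activity via a DR4-driven reporter transcript in human HepG2 cells. Compounds incubated 24 h; mRNA quantified by RT-PCR and capillary electrophoresis, analysed as gain or loss of signal versus DMSO.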

[3] = target: Transcription factor E2F1 (Homo sapiens) (UniProt Q01094); test: ATG_E2F_CIS: Attagene CIS-FACTORIAL HepG2 Assay for human E2F Transcription Factor 1 (AID 2282935); settings: HepG2 Attagene cis-reporter, E2F reporter RNA transcripts; actives raise or lower the signal
How it was run: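 In this cis-factorial format, endogenous factor activity drives transfected reporters in HepG2; transcripts collected at 24 h are quantified by fluorescence after RT-PCR and capillary separation.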

[4] = target: Hepatocyte nuclear factor 3-beta (Homo sapiens) (UniProt Q9Y261); test: ATG_FoxA2_CIS: Attagene CIS-FACTORIAL HepG2 Assay for human Forkhead box A2 (FOXA2) (AID 2282942); settings: HepG2 cis-reporter transcription factor activity, 24 h; actives raise or lower the signal
How it was run: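 In transiently transfected human HepG2 cells, promoter-driven reporter mRNA levels after 24 h chemical exposure are determined via RT-PCR with capillary electrophoresis. DMSO serves as baseline for bidirectional fitting.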

[5] = ATG_ISRE_CIS: Attagene CIS-FACTORIAL HepG2 Assay for human Interferon Regulatory Factor 1 (IRF1) binding to an Interferon-Stimulated Response Element (ISRE) (AID 2282948); settings: HepG2 ISRE cis-reporter (Attagene), mRNA transcription readout; actives raise or lower the signal
How it was run: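 Multiplexed mRNA reporter readout in human liver HepG2 cells: cis-element-driven reporters transfected, compound added for 24 h, transcripts amplified, fluorescently labelled and sized by capillary electrophoresis; curve fitting bidirectional against DMSO.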

[6] = target: Hypoxia-inducible factor 1-alpha (Homo sapiens) (UniProt Q16665); test: ATG_HIF1a_CIS: Attagene CIS-FACTORIAL HepG2 Assay for human Hypoxia Inducible Factor 1 (HIF1A) (AID 2282951); settings: HepG2 Attagene cis-factorial HIF1a reporter transcription; actives raise or lower the signal
How it was run: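 In this multiplexed cell assay, HepG2 cells bearing transfected cis reporters are dosed for 24 h and reporter mRNA is read by RT-PCR plus capillary electrophoresis; signal increases and decreases are both scored against DMSO.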

[7] = target: Hepatocyte nuclear factor 6 (Homo sapiens) (UniProt Q9UBC0); test: ATG_HNF6_CIS: Attagene CIS-FACTORIAL HepG2 Assay for human Hepatocyte Nuclear Factor 6 (HNF6) (AID 2282952); settings: HepG2 Attagene cis-factorial HNF6 reporter transcription; actives raise or lower the signal
How it was run: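 Endogenous transcription factor activity in human HepG2 liver cells was captured through cis-regulated reporter constructs. After 24 h treatment, reporter mRNA was measured by RT-PCR with capillary electrophoresis, and activity was fitted in both directions relative to DMSO.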

[8] = target: Heat shock factor protein 1 (Homo sapiens) (UniProt Q00613); test: ATG_HSE_CIS: Attagene CIS-FACTORIAL HepG2 Assay for human Heat Shock Transcription Factor 1 (HSE) (AID 2282953); settings: HepG2 HSE cis-reporter, Attagene RNA transcription; actives raise or lower the signal
How it was run: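 Liver-derived HepG2 cells carry transiently introduced multiple reporter units governed by cis promoters. Reporter RNA measured 24 h post-dose through reverse transcription, PCR amplification, fluorescent labelling and capillary electrophoresis, normalised to DMSO.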

[9] = ATG_RORE_CIS: Attagene CIS-FACTORIAL HepG2 Assay for human RAR-related Orphan Receptor Element (RORE) (AID 2282959); settings: HepG2 Attagene cis-factorial RORE reporter, mRNA; actives raise or lower the signal
How it was run: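 Fluorescence intensity of reporter-specific cDNA fragments, separated by capillary electrophoresis, gives the signal. Source: HepG2 liver cells transiently transfected with cis-element reporters and exposed 24 h; DMSO-normalized bidirectional fit.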

[10] = ATG_Sox_CIS: Attagene CIS-FACTORIAL HepG2 Assay for human SRY-box transcription factor (SOX) (AID 2282960); settings: HepG2 Attagene cis-factorial SOX reporter, mRNA; actives raise or lower the signal
How it was run: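 After 24 h of chemical treatment, transfected HepG2 reporter cells are lysed for total RNA. Transcript levels come from RT-PCR with labelled primer extension and capillary electrophoresis, analysed bidirectionally versus DMSO.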

[11] = ATG_TA_CIS: Attagene CIS-FACTORIAL HepG2 Assay for human TA Basal Promoter (AID 2282964); settings: HepG2 Attagene CIS-factorial TA basal promoter reporter; actives raise or lower the signal
How it was run: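 Background internal-marker endpoint from a 52-component HepG2 cis-reporter panel. Cells treated 24 h; reporter transcripts quantified via RT-PCR and CE fluorescence against DMSO baseline.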

[12] = ATG_TGFb_CIS: Attagene CIS-FACTORIAL HepG2 Assay for human Transforming Growth Factor (TGF) (AID 2282967); settings: HepG2 Attagene CIS TGFb reporter, mRNA transcription; actives raise or lower the signal
How it was run: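 Liver HepG2 line, cis-factorial reporter panel, 24 h dosing. Quantitation: RT-PCR products labeled with 6-FAM, cut with HpaI, resolved by capillary electrophoresis; DMSO-referenced bidirectional analysis.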

[13] = ATG_M_06_TRANS: Attagene TRANS-FACTORIAL HepG2 Assay for M06 Transcription Factor (Internal Marker) (AID 2282983; active = hit-call score of the fitted dose curve at least 0.9, where 1 is the maximum); settings: HepG2 Attagene TRANS M06 internal marker reporter
How it was run: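 Human liver HepG2 cells bearing transiently transfected chimeric NR-GAL4 reporter units were treated with chemicals for 24 h. Total RNA was reverse-transcribed, reporter sequences amplified and labelled, then quantified by capillary electrophoresis. Activity was fitted upward relative to DMSO.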

[14] = ATG_NFI_CIS: Attagene CIS-FACTORIAL HepG2 Assay for human Nuclear Factor I (NFI) (AID 2282989); settings: HepG2 cis-regulatory reporter, NFI response element transcription; actives raise or lower the signal
How it was run: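 Transfected HepG2 liver cells, exposed 24 h, supplied total RNA for oligo(dT) reverse transcription and reporter-specific PCR. Labelled, HpaI-cut fragments were sized by capillary electrophoresis; DMSO set the baseline for bidirectional fitting.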

[15] = target: Myc proto-oncogene protein (Homo sapiens) (UniProt P01106); test: ATG_Myc_CIS: Attagene CIS-FACTORIAL HepG2 Assay for human Myelocytomatosis (Myc) Proto-Oncogene Transcription Factor (AID 2282990); settings: HepG2, Attagene cis-reporter transcription factor activity; actives raise or lower the signal
How it was run: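 DMSO-normalised, bidirectionally fitted reporter mRNA signal. HepG2 cells transfected with cis reporter constructs, treated 24 h; transcripts detected by RT-PCR, 6-FAM primer extension and CE.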

[16] = ATG_NRF2_ARE_CIS: Attagene CIS-FACTORIAL HepG2 Assay for human Nuclear Factor Erythroid 2 Related Factor 2 (NFR2) response to Antioxidant Response Elements (ARE) (AID 2282992); settings: HepG2 Attagene ARE/NRF2 reporter, transcription factor activity; actives raise or lower the signal
How it was run: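 Endogenous transcription factor activity in human liver HepG2 cells is tracked via a cis-element-driven reporter within a multiplexed set. mRNA induction is read by RT-PCR and capillary electrophoresis after 24 h, with DMSO as baseline.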

[17] = target: Cellular tumor antigen p53 (Homo sapiens) (UniProt P04637); test: ATG_p53_CIS: Attagene CIS-FACTORIAL HepG2 Assay for human p53 Transcription Factor (AID 2282994); settings: HepG2 p53 cis-element reporter, Attagene mRNA; actives raise or lower the signal
How it was run: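 Steps: transfect HepG2 with multiplexed cis reporter constructs; dose chemicals 24 h; extract RNA, reverse-transcribe, PCR-amplify reporter sequences; FAM-label, HpaI-digest, resolve fragments by CE. Activity fitted both directions relative to DMSO.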

[18] = target: Nuclear receptor subfamily 1 group I member 2 (Homo sapiens) (UniProt O75469); test: ATG_PXR_TRANS: Attagene TRANS-FACTORIAL HepG2 Assay for human Pregnane X Receptor (PXR) (AID 2283008; active = hit-call score of the fitted dose curve at least 0.9, where 1 is the maximum)
How it was run: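 HepG2 transfected (FuGene 6) with GAL4-UAS reporter units + PXR-Gal4 chimera; dosed 24 h. Total RNA → oligo(dT) RT → PCR → 6-FAM primer extension → HpaI cut → CE. Gain-of-signal vs DMSO.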

[19] = ATG_M_19_CIS: Attagene CIS-FACTORIAL HepG2 Assay for M19 Transcription Factor (Internal Marker) (AID 2282939); settings: HepG2 Attagene CIS-FACTORIAL M19 internal marker reporter; actives raise or lower the signal
How it was run: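 Chemical-treated HepG2 (24 h) with MRTU constructs; reporter transcripts detected by fluorescent RT-PCR fragment analysis on capillary electrophoresis. Internal background marker, DMSO as baseline.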

[20] = ATG_VDRE_CIS: Attagene CIS-FACTORIAL HepG2 Assay for human Vitamin D Receptor Element (VDRE) (AID 2282968); settings: HepG2 VDRE cis-reporter transcription, actives raise or lower the signal
How it was run: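 Transfected HepG2 reporter cells, chemical treatment 24 h. RNA isolated, cDNA amplified with reporter-specific primers, products analysed by capillary electrophoresis. Endpoint fitted in both directions versus DMSO.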

Measured: AC50

Chain of Heat shock factor protein 1 (Homo sapiens) (Q00613 whole entry, looked up): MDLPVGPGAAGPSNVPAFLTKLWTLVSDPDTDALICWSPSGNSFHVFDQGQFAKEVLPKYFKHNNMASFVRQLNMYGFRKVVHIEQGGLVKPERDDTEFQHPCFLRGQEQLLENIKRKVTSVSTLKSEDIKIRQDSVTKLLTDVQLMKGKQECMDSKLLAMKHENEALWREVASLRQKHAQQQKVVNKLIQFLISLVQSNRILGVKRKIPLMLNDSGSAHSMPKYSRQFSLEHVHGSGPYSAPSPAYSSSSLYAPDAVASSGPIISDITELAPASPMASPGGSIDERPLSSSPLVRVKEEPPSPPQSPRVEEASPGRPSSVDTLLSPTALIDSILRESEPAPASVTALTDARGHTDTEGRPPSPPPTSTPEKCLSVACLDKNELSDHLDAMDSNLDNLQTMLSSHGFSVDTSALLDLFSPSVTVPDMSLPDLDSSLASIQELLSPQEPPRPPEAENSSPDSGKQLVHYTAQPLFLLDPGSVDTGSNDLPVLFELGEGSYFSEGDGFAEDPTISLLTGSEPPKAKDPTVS
Chain of Hepatocyte nuclear factor 3-beta (Homo sapiens) (Q9Y261 whole entry, looked up): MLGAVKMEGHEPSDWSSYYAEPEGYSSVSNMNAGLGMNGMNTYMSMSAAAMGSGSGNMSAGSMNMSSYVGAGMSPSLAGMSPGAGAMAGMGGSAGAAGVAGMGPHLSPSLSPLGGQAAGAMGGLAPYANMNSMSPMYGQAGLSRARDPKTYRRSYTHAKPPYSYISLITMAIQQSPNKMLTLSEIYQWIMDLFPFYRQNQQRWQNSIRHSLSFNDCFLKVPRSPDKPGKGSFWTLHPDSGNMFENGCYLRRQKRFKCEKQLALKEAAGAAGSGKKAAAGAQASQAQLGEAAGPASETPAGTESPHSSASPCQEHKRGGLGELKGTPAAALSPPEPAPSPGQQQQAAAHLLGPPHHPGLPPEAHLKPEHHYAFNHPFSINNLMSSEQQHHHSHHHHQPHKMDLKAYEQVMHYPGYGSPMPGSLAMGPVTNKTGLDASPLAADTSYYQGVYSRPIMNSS
Chain of Hypoxia-inducible factor 1-alpha (Homo sapiens) (Q16665 whole entry, looked up): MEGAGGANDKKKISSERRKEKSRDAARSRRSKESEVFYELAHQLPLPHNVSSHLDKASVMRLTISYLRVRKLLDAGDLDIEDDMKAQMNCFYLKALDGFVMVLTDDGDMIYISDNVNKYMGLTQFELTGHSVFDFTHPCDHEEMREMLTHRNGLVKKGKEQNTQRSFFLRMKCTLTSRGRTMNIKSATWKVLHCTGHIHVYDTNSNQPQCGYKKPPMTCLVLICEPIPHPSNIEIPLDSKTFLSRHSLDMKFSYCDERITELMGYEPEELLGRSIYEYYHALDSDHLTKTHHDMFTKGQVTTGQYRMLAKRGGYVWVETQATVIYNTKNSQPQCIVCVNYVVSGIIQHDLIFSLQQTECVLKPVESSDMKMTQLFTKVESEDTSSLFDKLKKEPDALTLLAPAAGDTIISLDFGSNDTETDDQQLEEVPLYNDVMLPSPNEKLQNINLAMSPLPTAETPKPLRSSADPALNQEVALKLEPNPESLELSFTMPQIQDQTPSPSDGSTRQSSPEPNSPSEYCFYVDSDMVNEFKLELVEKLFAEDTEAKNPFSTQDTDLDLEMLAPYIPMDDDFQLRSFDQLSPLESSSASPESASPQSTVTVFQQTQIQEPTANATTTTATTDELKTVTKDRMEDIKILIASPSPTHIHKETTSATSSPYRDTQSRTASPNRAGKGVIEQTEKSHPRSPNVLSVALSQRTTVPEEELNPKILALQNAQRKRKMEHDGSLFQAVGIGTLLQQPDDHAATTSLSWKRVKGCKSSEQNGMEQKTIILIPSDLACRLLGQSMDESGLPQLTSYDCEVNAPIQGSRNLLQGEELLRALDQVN
Chain of Cellular tumor antigen p53 (Homo sapiens) (P04637 whole entry, looked up, the tested form may be a part): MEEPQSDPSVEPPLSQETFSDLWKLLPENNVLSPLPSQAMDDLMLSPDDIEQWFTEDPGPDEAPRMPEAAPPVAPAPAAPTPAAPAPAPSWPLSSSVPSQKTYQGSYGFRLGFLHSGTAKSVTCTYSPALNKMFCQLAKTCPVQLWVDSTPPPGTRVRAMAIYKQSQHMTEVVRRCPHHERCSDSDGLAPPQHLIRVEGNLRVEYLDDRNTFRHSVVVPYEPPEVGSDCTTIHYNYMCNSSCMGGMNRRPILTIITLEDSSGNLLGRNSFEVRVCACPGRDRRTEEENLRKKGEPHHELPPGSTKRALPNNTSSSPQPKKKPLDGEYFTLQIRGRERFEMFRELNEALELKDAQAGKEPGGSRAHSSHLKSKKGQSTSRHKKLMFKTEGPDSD
Chain of Transcription factor E2F1 (Homo sapiens) (Q01094 whole entry, looked up): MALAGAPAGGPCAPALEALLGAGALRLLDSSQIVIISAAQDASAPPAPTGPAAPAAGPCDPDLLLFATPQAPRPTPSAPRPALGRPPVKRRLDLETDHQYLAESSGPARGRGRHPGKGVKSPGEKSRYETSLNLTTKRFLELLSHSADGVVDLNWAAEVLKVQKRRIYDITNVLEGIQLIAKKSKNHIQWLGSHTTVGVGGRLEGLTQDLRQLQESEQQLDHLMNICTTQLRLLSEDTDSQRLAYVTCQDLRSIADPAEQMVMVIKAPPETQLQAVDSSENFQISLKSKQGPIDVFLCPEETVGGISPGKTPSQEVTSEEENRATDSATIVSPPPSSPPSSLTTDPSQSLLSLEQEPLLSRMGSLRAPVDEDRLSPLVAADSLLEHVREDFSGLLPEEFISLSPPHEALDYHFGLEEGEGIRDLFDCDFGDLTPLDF
Chain of Hepatocyte nuclear factor 6 (Homo sapiens) (Q9UBC0 whole entry, looked up): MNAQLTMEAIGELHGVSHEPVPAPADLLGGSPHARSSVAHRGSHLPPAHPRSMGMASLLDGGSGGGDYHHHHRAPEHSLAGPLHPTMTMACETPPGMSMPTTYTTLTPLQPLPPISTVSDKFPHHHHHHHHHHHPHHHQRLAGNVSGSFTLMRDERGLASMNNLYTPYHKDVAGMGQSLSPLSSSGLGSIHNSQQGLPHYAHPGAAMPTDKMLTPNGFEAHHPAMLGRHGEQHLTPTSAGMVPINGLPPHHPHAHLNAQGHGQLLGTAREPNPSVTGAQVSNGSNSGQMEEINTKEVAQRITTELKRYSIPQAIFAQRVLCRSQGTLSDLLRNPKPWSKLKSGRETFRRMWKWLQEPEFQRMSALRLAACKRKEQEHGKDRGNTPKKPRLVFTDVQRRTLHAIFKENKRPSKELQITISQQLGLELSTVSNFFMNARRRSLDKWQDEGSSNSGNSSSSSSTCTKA
Chain of Myc proto-oncogene protein (Homo sapiens) (P01106 whole entry, looked up): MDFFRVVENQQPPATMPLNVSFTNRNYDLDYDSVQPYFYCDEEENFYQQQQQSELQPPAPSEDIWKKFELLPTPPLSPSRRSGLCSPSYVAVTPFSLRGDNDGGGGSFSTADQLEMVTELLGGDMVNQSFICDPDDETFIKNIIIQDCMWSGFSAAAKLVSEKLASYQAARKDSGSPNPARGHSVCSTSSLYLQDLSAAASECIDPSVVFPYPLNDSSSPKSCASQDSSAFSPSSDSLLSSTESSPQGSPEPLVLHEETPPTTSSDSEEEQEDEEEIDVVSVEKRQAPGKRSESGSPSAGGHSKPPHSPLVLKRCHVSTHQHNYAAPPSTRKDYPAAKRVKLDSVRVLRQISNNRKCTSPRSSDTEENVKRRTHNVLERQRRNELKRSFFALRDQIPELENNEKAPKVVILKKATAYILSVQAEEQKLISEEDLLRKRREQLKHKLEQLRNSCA
Chain of Nuclear receptor subfamily 1 group I member 2 (Homo sapiens) (O75469 whole entry, looked up, the tested form may be a part): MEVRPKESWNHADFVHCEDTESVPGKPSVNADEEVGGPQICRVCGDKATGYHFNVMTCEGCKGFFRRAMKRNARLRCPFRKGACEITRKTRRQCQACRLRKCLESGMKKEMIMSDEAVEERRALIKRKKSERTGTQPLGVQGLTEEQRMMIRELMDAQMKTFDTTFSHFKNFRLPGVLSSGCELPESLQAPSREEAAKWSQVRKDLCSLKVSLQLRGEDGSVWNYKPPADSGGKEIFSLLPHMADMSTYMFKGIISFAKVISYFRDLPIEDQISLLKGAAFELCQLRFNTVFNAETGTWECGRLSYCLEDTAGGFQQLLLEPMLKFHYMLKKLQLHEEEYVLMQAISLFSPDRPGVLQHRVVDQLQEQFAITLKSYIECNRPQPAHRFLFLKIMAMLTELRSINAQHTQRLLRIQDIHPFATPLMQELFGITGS

CCC(C)C1N=C(C)C(C)S1 (configuration not stated)
active: [18] 4.45 µM
not listed: [19] | [20]
inactive: all other assays above

CC(=O)c1nccs1
not listed: [13] | [18]
inactive: all other assays above

CC(C)CC(=O)O
not listed: [18]
inactive: all other assays above

c1cc(N(CC2CO2)CC2CO2)ccc1Cc1ccc(N(CC2CO2)CC2CO2)cc1 (configuration not stated)
active: [1] 26.6 µM | [2] 27.3 µM | [5] 21.7 µM | [6] 6.64 µM | [8] 18.6 µM | [11] 26.1 µM | [20] 3.66 µM | [14] 5.98 µM | [17] 20.8 µM
not listed: [3] | [13]
inactive: all other assays above

NC(=O)c1ccc([N+](=O)[O-])cc1Cl
not listed: [10] | [19]
inactive: all other assays above

C=C(C)C(=O)OCCCCCC
not listed: [5] | [9] | [18] | [19]
inactive: all other assays above

CCCC(=O)OC/C=C(\C)CCC=C(C)C
not listed: [5] | [11] | [17]
inactive: all other assays above

CO[Si](CCCNCCN)(OC)OC
not listed: [17] | [18]
inactive: all other assays above
